Compounds without any hit were thinned out: in the full panel of roughly 79,000, 15% have a hit. The source made the active and inactive calls. No stated cut-off is given here; in the data, active means growth inhibition above about 70%; inactive means the rest.
How the values were obtained:
[1] = NCI Yeast Anticancer Drug Screen. Data for the wt2 strain (AID 169);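 further: 0% = growth of vehicle-treated yeast cultures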; conditions: S. cerevisiae wt2 strain growth inhibition, stronger effect = higher value
Outline: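 The panel's yeast strains carry defined changes in DNA repair or cell cycle genes. Each strain is grown with compound, and growth loss is scored relative to vehicle.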

[2] = NCI Yeast Anticancer Drug Screen. Data for the mlh1 strain (AID 171);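 further: 0% = growth of vehicle-treated control cultures of the same strain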; conditions: S. cerevisiae mlh1 strain growth inhibition, stronger effect = higher value
Outline: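 Inhibition values reflect reduced yeast growth in the presence of compound, referenced to vehicle controls, using a strain chosen for its alteration in DNA repair or cell cycle control.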

[3] = NCI Yeast Anticancer Drug Screen. Data for the sgs1 strain (AID 173);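 further: 0% = growth of vehicle-only control cultures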; conditions: S. cerevisiae sgs1 mutant, stronger effect = higher value
Outline: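 Vehicle-treated cultures served as reference for growth inhibition of a yeast strain altered in DNA damage repair or cell cycle control after compound exposure.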

[4] = NCI Yeast Anticancer Drug Screen. Data for the mlh1 rad18 strain (AID 175); conditions: S. cerevisiae mlh1 rad18 strain growth inhibition, stronger effect = higher value
Outline: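 Inhibition values reflect reduced growth of mutant yeast versus vehicle-treated controls following compound exposure; the mutations affect DNA damage repair.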

[5] = NCI Yeast Anticancer Drug Screen. Data for the rad18 strain (AID 177); conditions: S. cerevisiae rad18 mutant growth inhibition, stronger effect = higher value
Outline: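 Steps: expose repair-mutant yeast to compound; measure growth; express as inhibition relative to vehicle control.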

[6] = NCI Yeast Anticancer Drug Screen. Data for the rad52 strain (AID 147);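 further: 0% = growth of vehicle-treated control cultures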; conditions: S. cerevisiae rad52 mutant growth inhibition, stronger effect = higher value
Outline: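 Inhibition of yeast growth, referenced to vehicle controls, was the measured output for a strain with defective DNA damage repair.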

[7] = NCI Yeast Anticancer Drug Screen. Data for the wt1 strain (AID 149);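 further: 0% = growth of vehicle-treated wt1 cultures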; conditions: S. cerevisiae wt1 strain (SPY 50644) growth inhibition, stronger effect = higher value
Outline: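 Readout: yeast growth inhibition, normalised to vehicle controls, in the wt1 strain exposed to test compounds.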

[8] = NCI Yeast Anticancer Drug Screen. Data for the rad50EPP+ strain (AID 151);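 further: 0% = growth of vehicle-treated control cultures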; conditions: S. cerevisiae rad50 mutant strain, stronger effect = higher value
Outline: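 Genetically defined yeast (rad50EPP+, DNA damage repair alteration) is grown with compound, and inhibition of growth is expressed relative to vehicle-treated controls.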

[9] = NCI Yeast Anticancer Drug Screen. Data for the mgt1 strain (AID 153); conditions: S. cerevisiae mgt1 mutant growth inhibition, stronger effect = higher value
Outline: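 In the mgt1 strain, test compounds were added and growth inhibition was determined relative to vehicle-treated controls.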

[10] = NCI Yeast Anticancer Drug Screen. Data for the rad50 strain (AID 155);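 further: 0% = growth of vehicle-only cultures of the same strain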; conditions: S. cerevisiae rad50 strain growth inhibition, stronger effect = higher value
Outline: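 Compounds were tested on a yeast strain with an engineered DNA damage repair alteration; the reported value is growth inhibition normalised to vehicle treatment.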

[11] = NCI Yeast Anticancer Drug Screen. Data for the mec2-1 strain (AID 157); conditions: S. cerevisiae mec2-1 strain, stronger effect = higher value
Outline: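 Each compound was tested on mec2-1 yeast, a strain altered in DNA damage repair or cell cycle control. Growth inhibition is reported relative to vehicle.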

[12] = NCI Yeast Anticancer Drug Screen. Data for the rad14 strain (AID 159);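 further: 0% = growth of vehicle-treated control cultures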; conditions: S. cerevisiae rad14 strain growth inhibition, stronger effect = higher value
Outline: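 Compound-treated yeast with a defined DNA-repair lesion; growth inhibition normalised to vehicle-treated cultures.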

[13] = NCI Yeast Anticancer Drug Screen. Data for the sgs1 mgt1 strain (AID 161);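 further: 0% = growth of cultures given vehicle only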; conditions: S. cerevisiae sgs1 mgt1 strain, stronger effect = higher value
Outline: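 Read-out: growth inhibition vs vehicle controls. Cells: mutant yeast strain deficient in DNA damage repair.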

[14] = NCI Yeast Anticancer Drug Screen. Data for the CLN2oe strain (AID 163);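 further: 0% = growth of vehicle-only control cultures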; conditions: S. cerevisiae CLN2oe strain, stronger effect = higher value
Outline: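 First, the altered yeast strain was treated with each compound; second, its growth was measured; finally, inhibition was derived by comparison with vehicle controls.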

[15] = NCI Yeast Anticancer Drug Screen. Data for the cln2 rad14 strain (AID 165);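 further: 0% = growth equal to vehicle treated cultures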; conditions: S. cerevisiae cln2 rad14 strain, stronger effect = higher value
Outline: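 Test compounds were added to cln2 rad14 yeast cultures; inhibition of growth was then determined by comparison with vehicle treatment.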

[16] = NCI Yeast Anticancer Drug Screen. Data for the bub3 strain (AID 167); conditions: S. cerevisiae bub3 mutant strain, stronger effect = higher value
Outline: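 Growth of a checkpoint-deficient yeast mutant is measured after compound exposure. Values represent inhibition relative to vehicle.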

[17] = at 5.0 µM (retest, dose inferred, filed as 0.5)
[18] = at 50.0 µM (retest, dose inferred, filed as 5.0)

Measured: growth inhibition

[N-]=[N+]=NC1(c2ccccc2)C(=O)Nc2ccccc2C1=O (stereo unspecified)
inactive: [1]; at 1.2 µM -3% | [1]; at 3.7 µM -2% | [1]; at 11.0 µM 1% | [1]; at 33.0 µM 13% | [1]; at 100.0 µM 22% | [2]; at 1.2 µM -2% | [2]; at 3.7 µM -5% | [2]; at 11.0 µM 1% | [2]; at 33.0 µM 12% | [2]; at 100.0 µM 17% | [3]; at 1.2 µM -1% | [3]; at 3.7 µM 2% | [3]; at 11.0 µM 9% | [3]; at 33.0 µM 27% | [3]; at 100.0 µM 39% | [4]; [17] -22% | [4]; [18] 46% | [4]; at 50.0 µM 58% | [5]; at 1.2 µM -2% | [5]; at 3.7 µM 1% | [5]; at 11.0 µM 7% | [5]; at 33.0 µM 19% | [5]; at 100.0 µM 50%

CCCCCCCCCCCCOCCOCCOCC(N)=O
inactive: [6]; at 1.2 µM 15% | [6]; at 3.7 µM -11% | [6]; at 11.0 µM 1% | [7]; at 1.2 µM -39% | [7]; at 3.7 µM -39% | [7]; at 11.0 µM -41% | [8]; at 1.2 µM -14% | [8]; at 3.7 µM -20% | [8]; at 11.0 µM -11% | [8]; at 33.0 µM 10% | [9]; at 1.2 µM 9% | [9]; at 3.7 µM -8% | [9]; at 11.0 µM -10% | [10]; at 1.2 µM 6% | [10]; at 3.7 µM -1% | [10]; [17] 36% | [10]; at 11.0 µM 10% | [10]; [18] 36% | [11]; at 1.2 µM -6% | [11]; at 3.7 µM -6% | [11]; [17] 39% | [11]; at 11.0 µM 16% | [11]; [18] 29% | [12]; at 1.2 µM -9% | [12]; at 3.7 µM -11% | [12]; at 11.0 µM -17% | [13]; [17] 5% | [14]; at 1.2 µM -15% | [14]; at 3.7 µM -18% | [14]; at 11.0 µM -13% | [15]; [17] 61% | [16]; at 1.2 µM -6% | [16]; at 3.7 µM 1% | [16]; [17] 21% | [16]; at 11.0 µM -13% | [1]; at 1.2 µM -26% | [1]; at 3.7 µM -20% | [1]; at 11.0 µM -12% | [2]; at 1.2 µM -12% | [2]; at 3.7 µM -12% | [2]; at 11.0 µM 6% | [3]; at 1.2 µM -12% | [3]; at 3.7 µM -15% | [3]; at 11.0 µM -5% | [4]; [17] 26% | [4]; [18] 43% | [5]; at 1.2 µM -18% | [5]; at 3.7 µM -31% | [5]; at 11.0 µM -18%
active: [6]; at 33.0 µM 97% | [6]; at 100.0 µM 96% | [7]; at 33.0 µM 95% | [7]; at 100.0 µM 94% | [8]; at 100.0 µM 80% | [9]; at 33.0 µM 97% | [9]; at 100.0 µM 96% | [10]; at 33.0 µM 97% | [10]; at 50.0 µM 91.2% | [10]; at 100.0 µM 95% | [11]; at 33.0 µM 97% | [11]; at 50.0 µM 92.5% | [11]; at 100.0 µM 95% | [12]; at 33.0 µM 97% | [12]; at 100.0 µM 94% | [13]; [18] 98% | [13]; at 50.0 µM 93.3% | [14]; at 33.0 µM 96% | [14]; at 100.0 µM 93% | [15]; [18] 97% | [15]; at 50.0 µM 89.5% | [16]; at 33.0 µM 97% | [16]; [18] 97% | [16]; at 50.0 µM 91.5% | [16]; at 100.0 µM 94% | [1]; at 33.0 µM 97% | [1]; at 100.0 µM 96% | [2]; at 33.0 µM 93% | [2]; at 100.0 µM 96% | [3]; at 33.0 µM 96% | [3]; at 100.0 µM 94% | [4]; at 50.0 µM 91.1% | [5]; at 33.0 µM 97% | [5]; at 100.0 µM 95%
